Experimental data taken from PubChem BioAssay AID1259240 (Keith Lab, Institute of Cancer Science, University of …, 2017).
Activity calls are given as the source filed them. Rule as the data show it: active = fold change mostly below about -2 (no sharp cut-off); inactive = mostly above about -1.8.

test: TERT promoter activity modulators, primary screen, cell-based, luciferase reporter, human (AID 1259240); conditions: A2780 TERT promoter luciferase reporter, 16 h; at 20 µM, fold versus average of vehicle-only wells

Fold change, active:
Cn1c(CC(=O)NC(C)(C)CO)c(Sc2ccccc2)c2ccccc21 -2.11, CCCCN1C(=O)/C(=C2\SC(N3CCCCC3)=NC2=O)c2ccccc21 -8.65

Fold change, inactive:
Cc1nnc(NC(=O)Cn2c(=O)sc3ccccc32)s1 -1.03, O=C(CC1(O)C(=O)N(CCc2ccccc2)c2ccc(Cl)cc21)c1ccc(F)cc1 (configuration not stated) -1.87, O=C(Nc1ccc(F)cc1)c1c[nH]n2c(=O)cc(C3CCNCC3)nc12 -1.37, CCOC(=O)CSc1nc(SCC(=O)OCC)c2c3c([nH]c2n1)CCCC3 1.35, O=C(CN1C(=O)C2(OCCO2)c2ccccc21)c1ccc(F)cc1 1.12, CCOC(=O)CNc1c(N(C)C2CCCCC2)c(=O)c1=O -1.1, CCN(CC)C(=O)Nc1ccc2snnc2c1 -1.04, C=CCNC(=O)c1onc(C)c1Cl 1.22, c1ccc(Nc2c(-c3ccc(N4CCOCC4)cc3)nc3cnccn23)cc1 1.08, c1nc(N2CCOCC2)c2sc3nc(N4CCOCC4)c4c(c3c2n1)CCCC4 -1.09, O=C(O)Cn1cc(/C=C2/C(=O)Nc3ccccc32)c2ccccc21 1.41, COC(=O)c1cc(NS(=O)(=O)c2cccc3cccnc23)cc(C(=O)OC)c1 -1.91, COC(=O)c1[nH]c(=O)c2ccccc2c1O -1.15, CCOC(=O)c1cc2cc(Cl)ccc2oc1=O 1.32, Cc1ccc2nc(N3CCOCC3)c3nncn3c2c1 1.35
